Assay [1] has as its system C33A. Kind of assay: Primary qHTS to identify gynecologic anti-cancer compounds using libraries of approved drugs and bioactive compounds (AID 1345084). Note: nearly all actives have a fitted effect of over 55% in size. To be noted: Gynecologic cancer cell panel viability, ATPlite luminescence, 48 h; series mostly up to 57.5 µM. An outline of the steps:
(§1)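 48 h compound exposure at 37 C, 5% CO2; five-point qHTS. ATPlite luminescence readout of cell ATP.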
On the technique in general: Quantitative high-throughput screening tests each substance at several concentrations.

Assay [2] relates to CAOV3. The description is as above. Particulars: Gynecologic cancer cell panel viability, ATPlite luminescence, 48 h; series mostly up to 57.5 µM. An outline of the steps:
as §1
(In ATP-based viability assays light output follows the ATP content of the culture.)

The test system of assay [3] is Es-2. The assay is described as above. To be noted: Gynecologic cancer cell panel viability, ATPlite luminescence, 48 h; series mostly up to 57.5 µM. The method, boiled down: as §1
Assay [4] deals with Hek293T. The assay is described as above. To be noted: Gynecologic cancer cell panel viability, ATPlite luminescence, 48 h, control line for the selectivity index; series mostly up to 57.5 µM. The method, boiled down:
as §1

Assay [5] deals with JEG-3. Described as above. Particulars: Gynecologic cancer cell panel viability, ATPlite luminescence, 48 h; series mostly up to 57.5 µM. The method, boiled down: as §1
Assay [6] concerns OV90. The assay is described as above. To be noted: Gynecologic cancer cell panel viability, ATPlite luminescence, 48 h; series mostly up to 57.5 µM. An outline of the steps: as §1
Assay [7] deals with Tov112D. The assay is described as above. To be noted: Gynecologic cancer cell panel viability, ATPlite luminescence, 48 h; series mostly up to 57.5 µM. An outline of the steps:
as §1

The subject of assay [8] is CASKI. The description is as above. To be noted: Gynecologic cancer cell panel viability, ATPlite luminescence, 48 h; series mostly up to 57.5 µM. An outline of the steps: as §1
Assay [9] relates to HeLa. The assay is described as above. To be noted: Gynecologic cancer cell panel viability, ATPlite luminescence, 48 h; series mostly up to 57.5 µM. The method, boiled down: as §1
The subject of assay [10] is PA-1. The assay is described as above. Particulars: Gynecologic cancer cell panel viability, ATPlite luminescence, 48 h; series mostly up to 57.5 µM. The method, boiled down: as §1
For assay [11], the system named is SKOV3. The assay is described as above. Particulars: Gynecologic cancer cell panel viability, ATPlite luminescence, 48 h; series mostly up to 57.5 µM. An outline of the steps: as §1
Assay [12] deals with Tov-21-G. The assay is described as above. Particulars: Gynecologic cancer cell panel viability, ATPlite luminescence, 48 h; series mostly up to 57.5 µM. The method, boiled down:
as §1

The nature of assay [13]: Drug repurposing screens with cells derived from glioblastoma tumor samples (AID 1345199). Note: nearly all actives have a fitted effect of over 40% in size. To be noted: GBM patient neurospheres viability, ATP luminescence, 48 h. The method, boiled down: (§2)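 Four patient lines of CD133+ GBM neurospheres were screened at several concentrations; hits were retested in those lines plus three slower-growing GBM lines, using 48-hour treatment and ATP-based viability.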

The subject of assay [14] is astro. The description is as above. To be noted: viability, ATP luminescence, 48 h; series mostly up to 45.9 µM. An outline of the steps:
as §2

Setting [15] is: at 21.2 µM (top of the series), tumour line B.
The mark [16] stands for this setting: at 21.2 µM (top of the series), tumour line D.
[17] abbreviates: at 21.3 µM (top of the series), tumour line A.
Setting [18] is: at 46 µM (top of the series), tumour line A.
Setting [19] is: at 45.9 µM (top of the series), tumour line B.
Where [20] appears, read: at 45.9 µM (top of the series), tumour line D.
Where [21] appears, read: at 46.1 µM (top of the series), tumour line C.
The mark [22] stands for this setting: at 20 µM (top of the series), tumour line C.

Results filed as inconclusive are left out. A number with no mark means an inactive call. The source made the active and inactive calls. Calls come from the whole dose curve; as a rule, active = well fitted curve in the direction sought with a large enough effect; inconclusive = small, poorly fitted or top-dose-only effect, or another doubt; inactive = no such curve, though single readings can be large; an effect the other way counts as inactive or inconclusive.
% is set by controls: 0 for no effect and ±100 for the full control effect; potency is the fitted concentration of half-maximal effect.

Consider `CCOc1cc2ncc(C#N)c(Nc3ccc(OCc4ccccn4)c(Cl)c3)c2cc1NC(=O)/C=C/CN(C)C`, for which the Potency entry in assay [1], in [2], in assay [3], in assay [4], in [5] and in assay [6] was “inactive” each time. Further, the Potency result in assay [7] was “inactive”.

With `C=C1[C@H]2[C@H](O[C@@H]3O[C@H](COC(=O)/C=C/c4cc(OC)c(O)c(OC)c4)[C@@H](O)[C@H](O)[C@H]3O)OC=C(C(=O)O)[C@H]2C[C@@H]1O`, the Potency result in assay [1], in [8], in assay [3], in [9], in [4] and in assay [5] was “inactive” each time. Moreover, the Potency result in assay [6], in [10], in assay [11], in [12] and in [7] was “inactive” each time.

Regarding `CCCCCCc1cccc(NC(=O)[C@H](N)CCP(=O)(O)O)c1`, the activity change, negative = cytotoxicity in assay [1] was 10.1% [at 11.6 µM]; in assay [8], 0.791% [at 11.6 µM]; in assay [3] it was 1.07% [at 11.6 µM]; in [9], 2.94% [at 11.6 µM]; in assay [4], -0.817% [at 11.6 µM]; in [5] it was 8.47% [at 11.6 µM]. Further, the activity change, negative = cytotoxicity in assay [6] is 3.38% [at 11.6 µM]; in assay [10], 2.71% [at 11.6 µM]; in assay [11], -0.133% [at 11.6 µM]; in [12], -2.84% [at 11.6 µM]; in assay [7], 3.09% [at 11.6 µM].

For `COc1ccc(/C=C/C(=O)O[C@@H]2[C@@H](O)[C@H](C)O[C@@H](OC3C4C=COC(O[C@@H]5O[C@H](CO)[C@@H](O)[C@H](O)[C@H]5O)C4C4(CO)OC34)[C@@H]2O)cc1OC` (stereo partly drawn), the Potency result in [1], in assay [8], in [3], in [9], in [4] and in [5] was “inactive” each time. Further, the Potency result in assay [6], in [10], in assay [11], in assay [12] and in [7] was “inactive” each time.

For `CC(C)CC(=O)O[C@@H]1OC=C(CO[C@@H]2O[C@H](CO[C@@H]3O[C@H](CO)[C@@H](O)[C@H](O)[C@H]3O)[C@@H](O)[C@H](O)[C@H]2O)[C@H]2C[C@H](O)[C@@H](CO)[C@@H]12`, the Potency entry in assay [1], in assay [8], in assay [3], in [9], in assay [4] and in [5] was “inactive” each time. The Potency result in [6], in assay [10], in [11], in assay [12] and in [7] was “inactive” each time.

With `O=C1NC(=Nc2ccccc2F)S/C1=C\c1ccc(C(=O)O)cc1`, the Potency entry in assay [1], in assay [2], in [3], in assay [9], in [4] and in [5] was “inactive” each time. Also, the Potency entry in [6], in assay [10], in assay [12] and in assay [7] was “inactive” throughout.

For the compound `Cc1ccc(C(=O)Nc2ccc(Oc3cc4cnn(C)c4cc3-c3cn[nH]c3)c(F)c2)c(=O)n1-c1ccc(F)cc1`, the Potency entry in [1] and in assay [3] was “inactive” in each case. Also, the Potency in assay [2] was 8.91 µM (active).

On to `NC(=O)[C@H]1CCCCc2c1[nH]c1ccc(Cl)cc21`, for which the Potency result in [1], in assay [8], in [3], in assay [9], in [4] and in assay [5] was “inactive” throughout. Besides, the Potency result in assay [6], in assay [10], in assay [11], in assay [12] and in assay [7] was “inactive” each time.

For the compound `CN1C(=O)c2ccccc2-n2c(nc3ccccc3c2=O)[C@@]12O[C@H]2c1ccccc1`, the Potency result in assay [1], in assay [8], in [3], in assay [9], in assay [4] and in assay [5] was “inactive” throughout. The Potency entry in assay [6], in assay [10], in [11], in assay [12] and in [7] was “inactive” in each case.

Turning to `CC1(CCC(=O)O)C(=O)C=CC23CC4CC(OC4(C)C2O)C13` (stereo not drawn), the Potency entry in assay [1], in [8], in assay [3], in assay [9], in [4] and in assay [5] was “inactive” in each case. Further, the Potency result in assay [6], in assay [10], in [11], in assay [12] and in assay [7] was “inactive” each time.

With `CCC(=O)O[C@@H]1CC(=O)O[C@H](C)C/C=C/C=C/[C@H](O)[C@H](C)C[C@H](CC=O)[C@H](O[C@@H]2O[C@H](C)[C@@H](O[C@H]3C[C@@](C)(O)[C@@H](OC(=O)CC)[C@H](C)O3)[C@H](N(C)C)[C@H]2O)[C@H]1OC`, the activity, negative = cell killing was -16.2% in [13] (setting [15]), -1.85% in assay [13] (setting [16]) and -24.3% in assay [13] (setting [17]).

As for `CC(C)NCC1CCc2cc(CO)c([N+](=O)[O-])cc2N1` (stereo not drawn), the activity, negative = cell killing is -15% in assay [13] (setting [15]) and -4.44% in [13] (setting [16]).

In the case of `C=CC1=C(C)C2=CC3=NC(=C(CC(=O)[O-])C4=NC(=C(C)C4=C([O-])[O-])C=c4[n-]c(c(C)c4CC)=CC1=N2)C(CCC(=O)[O-])C3C.[Cu+2].[Na+].[Na+].[Na+]` (stereo not drawn), the activity, negative = cell killing in [13] (setting [18]) is -28%.

Take `N[C@H](C(=O)O)[C@@H]1CC(Cl)=NO1`: the activity, negative = cell killing in [13] (setting [18]) was -38.5%. For the same compound, the Potency in [13] (tumour line C) was 6.51 µM (active).

`CCc1ccc2c(c1)N(CC(C)CN(C)C)c1ccccc1S2` (stereo not drawn): the Potency in assay [13] (tumour line B) was 25.1 µM (active).

As to `CN1CCC(CN2c3ccccc3Sc3ccccc32)C1` (stereo not drawn), the Potency is 35.5 µM (active) in assay [13] (tumour line B) and 17.8 µM (active) in [13] (tumour line D).

`OCCO[C@@H]1[C@@H](O)[C@H](O)[C@@H](CO)O[C@@H]1O`: the activity, negative = cell killing in assay [13] (setting [19]) is -12.3%; in assay [13] (setting [20]), -11.5%; in assay [13] (setting [18]), -14.9%; in [13] (setting [21]), -19.4%. Moreover, the Potency entry in assay [14] is “inactive”.

For the compound `CCCC(=O)Nc1ncnc2c1ncn2[C@@H]1O[C@@H]2COP(=O)(O)O[C@H]2[C@H]1OC(=O)CCC`, the activity, negative = cell killing in assay [13] (setting [19]) is -14.5%; in assay [13] (setting [20]) it was -5%; in [13] (setting [18]), -18.2%; in assay [13] (setting [21]), -13.8%. Besides, the Potency result in [14] is “inactive”.

In the case of `O=C(O)c1cc(O)c2c(c1)[O][Bi][O]2`, the activity, negative = cell killing was -11.9% in assay [13] (setting [19]), -5.77% in assay [13] (setting [20]), -19.4% in [13] (setting [18]) and 3.44% in assay [13] (setting [21]). The Potency result in [14] was “inactive”.

Turning to `Cc1cc(C(=O)NNCc2ccccc2)no1`, the activity, negative = cell killing in [13] (setting [22]) is -3.86%; in [13] (setting [15]) it was -7.11%; in [13] (setting [16]) it was -19.1%; in [13] (setting [17]) it was -21.8%. In addition, the Potency entry in [14] is “inactive”.

In the case of `CC(C)(C)C(=O)OCOC(=O)[C@@H]1N2C(=O)[C@@H](N=CN3CCCCCC3)[C@H]2SC1(C)C`, the activity, negative = cell killing was -7.48% in assay [13] (setting [22]), -4.41% in assay [13] (setting [15]), 17.4% in [13] (setting [16]) and -13.2% in [13] (setting [17]). In addition, the Potency entry in [14] was “inactive”.

Take `CCCCCCCCCCCCCCCC(=O)OCC(COC(=O)CCCCCCCCCCCCCCC)OC(=O)CCCCCCCCCCCCCCC`: the activity, negative = cell killing was -15.6% in assay [13] (setting [19]), -3.31% in assay [13] (setting [20]), -22.2% in [13] (setting [18]) and -9% in assay [13] (setting [21]). Further, the Potency result in assay [14] was “inactive”.

In the case of `C=C(NC(=O)C(=C)NC(=O)c1csc(C2=N[C@@H]3c4csc(n4)[C@H]4NC(=O)c5csc(n5)[C@H]([C@](C)(O)[C@@H](C)O)NC(=O)[C@H]5CSC(=N5)C(=CC)NC(=O)C([C@@H](C)O)NC(=O)c5csc(n5)[C@]3(CC2)NC(=O)[C@H](C)NC(=O)C(=C)NC(=O)[C@H](C)NC(=O)C([C@@H](C)CC)NC2C=Cc3c([C@H](C)O)cc(nc3C2O)C(=O)O[C@@H]4C)n1)C(N)=O` (stereo partly drawn), the activity, negative = cell killing in assay [13] (setting [22]) is -17.2%. The Potency in assay [13] (tumour line A) was 11.2 µM (active); in assay [13] (tumour line B), 14.1 µM (active); in assay [13] (tumour line D), 14.1 µM (active). The Potency result in [14] is “inactive”.

(Values after PubChem BioAssay (NCATS).)
